Assay results taken from PubChem BioAssay (NCI).
This is part of a sample that, as a whole, favours compounds with a hit. Of some 83,000 tested, about 20% had one in any assay.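 Method: cells in 96-well plates; compound added at one concentration; 48 h incubation; percent growth measured; values under 10 scored active.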 Values without a mark were called inactive. Active and inactive are the calls of the source.

test system: OVCAR-3 ovarian; test: NCI-60 one-dose screen, 48 h (100 = growth as untreated, 0 = no growth, -100 = all killed); details: 10 µM unless noted
Procedure: Growth inhibition of the OVCAR-3 human tumor cell line is measured as a screen for anti-cancer activity. Cells are grown in 96 well plates and exposed to the test compound for 48 hours. Compounds are tested at a single concentration, which is 10^-5 M for most compounds. The reported endpoint is percent growth (GI% or GIPRCNT), where numbers from 0 - 100% represent growth inhibition, and numbers from -100% - 0 represent cell death. For example, a value of 40 represents 60% growth inhibition. A value of 0 means no net growth occurred over the course of the experiment. A value of -40 indicates 40% of cells at the beginning of the experiment died by the end of the experiment. A value of -100 means all cells are dead at the end of the experiment.
NCI-60 Human Tumor Cell Lines Screen was performed using the standard one-dose NCI protocol, which is described in more detail at https://dtp.cancer.gov/discovery_development/nci-60/default.htm.
Compounds with GIPRCNT values below 10 were considered active. Activity score was based on GIPRCNT using the following formula: […]
Score is 0 for GIPRCNT values of 100 or above, 50 for GIPRCNT values of 0, and 100 for GIPRCNT values of -100.

Structure (SMILES) | growth
CO[C@@H](c1ccccc1Cl)[C@H](C)OC(N)=O | 111%
CCCCOC(=O)c1ccccc1C(=O)O.CCCCOC(=O)c1ccccc1C(=O)O.[Cu+2] | 110%
C[C@]12CC[C@H]3[C@@H](C[C@@H]4N=C(c5ccc(O)cc5)S[C@@]45C[C@H](O)CC[C@]35C)[C@@H]1CC[C@@H]2O | 38.6%
S=P(N1CCCCCC1)(N1CC1)N1CC1 | 112%
CN1CCN(C(=O)COc2ccc(/C=C3\CC4C5CC=C6CC(Cl)CCC6(C)C5CCC4(C)C3=O)cc2)CC1 (stereo not given) | 76.1%
Nc1ncnc2c1c(C(=O)NO)cn2C1OC(CO)C(O)C1O (stereo not given) | -49.3% (active)
N#[N+]c1nc2nc(N)[nH]c(=O)c2[nH]1 | 113%
ClCCN(CCCl)c1nc(Cl)c(C2CC(c3ccc(Cl)cc3)=NN2c2cc(Cl)cc(Cl)c2)s1 (stereo not given) | 108%
FC(F)=C(F)c1ccccc1 | 114%
Cc1ccc(C(=O)C2CN(C)CCC2(O)c2ccc(C)cc2)cc1 (stereo not given) | 119%
Cc1cccc(N=C2c3cc([N+](=O)[O-])ccc3-c3c2cc([N+](=O)[O-])cc3[N+](=O)[O-])c1 | 50.4%
CC(/C=N/N=C(N)N)=N/N=C(N)N | 79.8%
CC(=O)O[C@H]1C[C@H](O[C@H]2[C@@H](O)C[C@H](O[C@H]3[C@@H](O)C[C@H](O[C@H]4CC[C@@]5(C)C(CCC6C5C[C@@H](O)[C@]5(C)[C@@H](C7=CC(=O)OC7)CC[C@]65O)C4)O[C@@H]3C)O[C@@H]2C)O[C@H](C)[C@H]1O[C@@H]1O[C@H](CO)[C@@H](O)[C@H](O)[C@H]1O (stereo not given in full) | -100% (active)
C[C@]12CCc3sc(-c4ccc(Cl)cc4)nc3C1=CC[C@@H]1[C@@H]2CC[C@]2(C)C(=O)CC[C@@H]12 | 27.2%
CC1([N+](=O)[O-])COP(=O)(Nc2ccc(F)cc2)OC1 (stereo not given) | 104%
CC1(C)N=C(N)N=C(N)N1c1ccc(OCCCCNC(=O)Nc2cccc(S(=O)(=O)F)c2)c(Cl)c1 | 82.3%
O=[N+]([O-])c1cccc([As]=[As]c2cccc([N+](=O)[O-])c2)c1 (stereo not given) | -96.1% (active)
CNC(=O)Oc1ccccc1-c1ccccc1 | 105%
OC1(c2ccc(Cl)cc2Cl)c2ccccc2C2=NCCN21 (stereo not given) | 85.6%
O=C1NC(=O)C(CN2C(=O)C3(c4ccccc42)[C@H](Cl)C(=O)N3c2ccccc2)C(=O)N1 (stereo not given in full) | 54.7%

Structure (SMILES) | growth
O=C(O)c1cccc(CCl)c1 | 109%
COC(C)(C)CCC[C@H](C)C/C=C/C(C)=C/C(=O)OC(C)C | 111%
CC(C)(C)N(Cc1ccccc1)N=O | 118%
COc1cc(N(CCCl)CCCl)ccc1C=Nc1ccccc1C(=O)O | 97.8%
N#C[Se]CCN1C(=O)C2C(C1=O)[C@H]1C=C[C@@H]2S1 (stereo not given in full) | -64.6% (active)
O=S(=O)(c1ccc(Cl)cc1)C(Cl)(Cl)Cl | -15.6% (active)
n1nc(-c2nonc2-c2nn[nH]n2)n[nH]1 | 150%
CC1(C)N=C(N)N=C(N)N1c1ccc(OCCCCOc2ccc(S(=O)(=O)F)cc2)c(Cl)c1 | 28.4%
S=P(NC1CCCCC1)(N1CC1)N1CC1 | 112%
CCOC(=O)c1cnc(SCc2ccc(Cl)c(Cl)c2)nc1N1CC1 | 54.6%
CCOC(=O)/C=C(\C)Nc1ccc(N/C(C)=C/C(=O)OCC)c2c1Oc1ccccc1O2 | 92.6%
O=S(=O)(Cl)c1ccccc1 (tested in a mixture with another compound) | 106%
NC(=O)OCC(CO)(c1ccccc1)c1ccccc1 | 100%
O=C(O)c1[nH]c(=O)[nH]c(=O)c1F | 106%
CC(=O)Oc1ccc(Cl)cc1 | 63.7%
OC1CCCCC1N1CCC(c2ccccc2)CC1 (stereo not given) | 106%
O=C(CF)N(O)c1ccc(/C=C/c2ccccc2)cc1 | 23.9%
CNC(C)Cc1ccccc1 (stereo not given) (tested in a mixture with another compound) | 104%
CNc1ccc(C(=O)CC(O)CCC(C)C2OC(=O)CC(O)CC(=O)CC(O)CC(O)CC(O)CC(O)CC3(O)CC(O)C(C(=O)OC)C(CC(O[C@@H]4O[C@H](C)[C@@H](O)[C@H](N)[C@@H]4O)/C=C/C=C/C=C/C=C/C=C/C=C/C=C/C2C)O3)cc1 (stereo not given in full) | -15% (active)
C[C@]12CC[C@@H]3C4=C(CC[C@H]3[C@@H]1CC[C@@H]2O)CC(=O)CC4 | 113%
